We go through 33 molecules from PubChem BioAssay AID720706 (Broad Institute, 2013).

Each structure is given as a SMILES string. The campaign covered roughly 350,000 compounds. About 5,500 (1.6%) were called active.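 Rule for the calls: active = significant combined selectivity score with lowered wild-type GFP, culture density cut under 30%, mutant RFP and density less affected; inactive = any of these conditions unmet.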 For the sample, actives were picked, then their nearest neighbours and some compounds at random.

This test is described as follows: reduced GFP signal of wild-type E. coli, primary screen, bacterial rRNA inhibitor project, GFP/RFP fluorescence, OD600, single point (AID 720706). The note with it: E. coli WT GFP vs humanized-ribosome RFP mutants, 24 h; GFP signal change (wild-type ribosome): stronger effect = lower value, DMSO median 0, no signal -100; OD600 change: measured here: OD600 growth, DMSO median 0, no signal -100; RFP signal change: measured here: RFP humanized mutant strains, DMSO median 0, no signal -100, concentration not given here.
On to `C[C@H](CO)N1C[C@H](C)[C@@H](CN(C)Cc2ccccc2)Oc2c(NC(=O)CCCCCC(=O)Nc3ccccc3N)cccc2C1=O`, for which the GFP signal change (wild-type ribosome) is -10% (inactive), the OD600 change is -16.3% and the RFP signal change was 2.5%.

In the case of `Cc1cccc(NC(=O)Nc2ccc3c(c2)OCO3)n1`, the GFP signal change (wild-type ribosome) was 0.76% (inactive), the OD600 change was found to be 7.09% and the RFP signal change was -5.02%.

Consider `C/C=C/c1ccc2c(c1)O[C@H](CN(C)C(=O)Cc1ccncc1)[C@@H](C)CN([C@@H](C)CO)S2(=O)=O`, for which the GFP signal change (wild-type ribosome) is -0.815% (inactive), the OD600 change is -5.29% and the RFP signal change was 0.444%.

Consider `COC(=O)C1=CN(Cc2ccc(OC)c(OC)c2)C=C(C(=O)OC)C1c1cccs1`, for which the GFP signal change (wild-type ribosome) was -4.13% (inactive), the OD600 change was determined as -22.2% and the RFP signal change was 6.91%.

With `CCN(CC)C(=O)Oc1ccc(Br)cc1C(=O)Nc1ccc(F)c(Cl)c1`, the GFP signal change (wild-type ribosome) was -28% (active), the OD600 change is -13.7% and the RFP signal change stood at -1.17%.

As for `C[C@@H]1CN([C@H](C)CO)C(=O)c2cc(-c3ccncc3)cnc2O[C@H]1CN(C)C`, the GFP signal change (wild-type ribosome) was -0.119% (inactive), the OD600 change was 3.91% and the RFP signal change amounted to 0.159%.

As for `CC(=O)Nc1ccc(CNc2nc(NCCN(C)C)nc3cc(-c4ccccc4)sc23)cc1`, the GFP signal change (wild-type ribosome) was -20.5% (active), the OD600 change was -5.3% and the RFP signal change is 1.68%.

On to `C[C@@H]1CN([C@@H](C)CO)C(=O)c2cccc(NC(=O)Nc3ccc(F)cc3)c2O[C@H]1CN(C)Cc1ccc(-c2ccccc2)cc1`, for which the GFP signal change (wild-type ribosome) is -7.51% (inactive), the OD600 change was -2.98% and the RFP signal change turned out to be -0.352%.

With `COc1ccc(NC(=O)Nc2ccc3c(c2)C(=O)N([C@H](C)CO)C[C@H](C)[C@@H](CN(C)Cc2ccccc2)OCCCC[C@H](C)O3)cc1`, the GFP signal change (wild-type ribosome) was 2.43% (inactive), the OD600 change was -11% and the RFP signal change is 1.05%.

Consider `O=C(c1cccc(S(=O)(=O)N2CCCCCC2)c1)N1CCN(Cc2ccccc2)CC1`, for which the GFP signal change (wild-type ribosome) is -2.42% (inactive), the OD600 change came out at -10.1% and the RFP signal change stood at 4.63%.

On to `Nc1nonc1-n1nnc(C(=O)N/N=C/c2ccc(Cl)cc2)c1-c1ccc2c(c1)OCO2`, for which the GFP signal change (wild-type ribosome) was 0.08% (inactive), the OD600 change amounted to 0.681% and the RFP signal change was -3.98%.

Consider `C[C@@H]1CN([C@H](C)CO)C(=O)c2ccccc2-c2ccccc2CO[C@H]1CN(C)S(=O)(=O)c1ccsc1`, for which the GFP signal change (wild-type ribosome) is -0.618% (inactive), the OD600 change is -1.1% and the RFP signal change is -2.79%.

Turning to `COc1ccc(O)c(C(=O)c2cnc3c(c2)c(-c2ccc(F)cc2)c(C#N)c(=O)n3C)c1`, the GFP signal change (wild-type ribosome) is -17% (active), the OD600 change is 6.31% and the RFP signal change is 1.18%.

Consider `CCCNC(=O)N(C)C[C@@H]1Oc2ncc(-c3ccccc3F)cc2C(=O)N([C@@H](C)CO)C[C@H]1C`, for which the GFP signal change (wild-type ribosome) was 0.96% (inactive), the OD600 change was 11.5% and the RFP signal change was -3.35%.

`C[C@@H]1CN([C@H](C)CO)C(=O)c2c(c3ccccc3n2C)-c2ccccc2CO[C@@H]1CN(C)Cc1ccccc1C(F)(F)F`: the GFP signal change (wild-type ribosome) was 3.48% (inactive), the OD600 change was -2.02% and the RFP signal change is -4.51%.

With `COc1ccccc1N1CCN(Cc2cc(OC)c3c(c2)OCO3)CC1`, the GFP signal change (wild-type ribosome) was -2.5% (inactive), the OD600 change is -4.28% and the RFP signal change was -3.78%.

Take `CNC[C@@H]1Oc2ccc(NS(=O)(=O)c3c(C)noc3C)cc2CC(=O)N([C@@H](C)CO)C[C@@H]1C`: the GFP signal change (wild-type ribosome) is 1.9% (inactive), the OD600 change is 3.17% and the RFP signal change is 1.62%.

`CC(C)NC(=O)Nc1cccc2c1O[C@@H](CN(C)C(=O)NC(C)C)[C@@H](C)CN(C)C2=O`: the GFP signal change (wild-type ribosome) is -0.63% (inactive), the OD600 change turned out to be -5.7% and the RFP signal change came out at -0.789%.

For `CCC(CC)c1nnc(NC(=O)C2CCN(C(=O)c3ccco3)CC2)s1`, the GFP signal change (wild-type ribosome) is -22.2% (active), the OD600 change is -16.6% and the RFP signal change is -5.86%.

Take `C[C@H]1CN([C@@H](C)CO)C(=O)c2cc(NS(C)(=O)=O)ccc2O[C@@H]1CN(C)S(=O)(=O)c1ccc(Cl)cc1`: the GFP signal change (wild-type ribosome) is 2.05% (inactive), the OD600 change was 0.615% and the RFP signal change is 0.846%.

On to `CC(C)NC(=O)N(C)C[C@H]1OCCCC[C@H](C)Oc2ccc(NC(=O)CCCN(C)C)cc2C(=O)N([C@@H](C)CO)C[C@H]1C`, for which the GFP signal change (wild-type ribosome) was 3.73% (inactive), the OD600 change is 6.52% and the RFP signal change is -0.182%.

Consider `Clc1ccc(C[n+]2cc(-c3ccccc3)n3c2CCC3)cc1`, for which the GFP signal change (wild-type ribosome) is 2.79% (inactive), the OD600 change was found to be -1.72% and the RFP signal change was -0.921%.

On to `COc1ccc2c3c(n(C)c2c1)[C@H](CO)NCC31CN(Cc2cc(F)ccc2F)C1`, for which the GFP signal change (wild-type ribosome) was -2.04% (inactive), the OD600 change came out at 1.28% and the RFP signal change came out at 1.51%.

With `CCCN1[C@H](C(=O)N[C@H](C)c2ccccc2)[C@@H](CO)[C@@H]2Cn3c(ccc(-c4ccccc4)c3=O)[C@@H]21`, the GFP signal change (wild-type ribosome) was -1.92% (inactive), the OD600 change is -37.1% and the RFP signal change was 14.2%.

In the case of `CCCCCn1nnnc1-c1nc2cc3ccccc3cc2[nH]c1=O`, the GFP signal change (wild-type ribosome) is -19.2% (active), the OD600 change was -5.54% and the RFP signal change stood at 8.22%.

As to `C[C@@H]1CN([C@H](C)CO)S(=O)(=O)c2ccc(-c3ccccc3)cc2O[C@@H]1CN(C)C(=O)CC1CC1`, the GFP signal change (wild-type ribosome) is -1.82% (inactive), the OD600 change turned out to be -12.8% and the RFP signal change was 1.01%.

In the case of `COc1ccc(-c2ccc3n(c2=O)C[C@@H]2[C@@H](CO)[C@H](C(=O)Nc4ccccc4)[C@H]3N2C)cc1`, the GFP signal change (wild-type ribosome) was -5.3% (inactive), the OD600 change is -0.765% and the RFP signal change came to -2.67%.

Turning to `COC(=O)c1c(-c2ccc(C)cc2)csc1N`, the GFP signal change (wild-type ribosome) is -1.07% (inactive), the OD600 change was -0.1% and the RFP signal change was 43.8%.

Consider `Cc1cccc(CN2CCN(C3CN(Cc4cn(Cc5ccccc5F)nn4)S(=O)(=O)C3)CC2)c1` (centres undefined), for which the GFP signal change (wild-type ribosome) is 6% (inactive), the OD600 change is 11% and the RFP signal change amounted to -3.05%.

As for `COc1ccc(NS(=O)(=O)c2ccc(Oc3c(C#N)cccc3C#N)cc2)cc1`, the GFP signal change (wild-type ribosome) was -33% (active), the OD600 change is -6.7% and the RFP signal change is -3.93%.

Consider `Cc1ccc(C(=O)NC(=S)NCc2cccnc2)cc1`, for which the GFP signal change (wild-type ribosome) was -23.8% (inactive), the OD600 change is -23.8% and the RFP signal change came to 5.91%.

For the molecule `COc1ccc(-n2cc(CN(C)Cc3n[nH]c(=O)[nH]3)c(-c3cccc(F)c3)n2)cc1`, the GFP signal change (wild-type ribosome) is -10.8% (inactive), the OD600 change was -14.6% and the RFP signal change was -0.58%.

As to `COc1ccc(CCNC(=O)CN(c2ccccc2)S(C)(=O)=O)cc1`, the GFP signal change (wild-type ribosome) is 4.81% (inactive), the OD600 change came out at 11.8% and the RFP signal change amounted to 2.52%.
